The source of these data is PubChem BioAssay AID504834 (National Center for Advancing Translational Sciences (NCATS), 2011).

In all, about 320,000 compounds went through this assay and about 22,000 (6.9%) were called active. About 27% were inconclusive and are not listed. Calls come from the whole dose curve; as a rule, active = well fitted inhibition curve with a large enough effect; inconclusive = small, poorly fitted or top-dose-only effect, or another doubt; inactive = no such curve, though single readings can be large or run the other way. The list comes from a sample in which actives are over-represented; it also holds similar structures and randomly drawn compounds. Entries that show only a call come without a potency.
Potency is the fitted concentration of half-maximal effect.

This experiment can be described thus: Primary qHTS for delayed death inhibitors of the malarial parasite plastid, 96 hour incubation. To be noted: P. falciparum luciferase reporter growth; series mostly up to 28.7 µM. The method, boiled down: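 Two parasite generations (96 h, 37 C, 5% CO2) of compound exposure in infected erythrocytes (0.05% parasitemia, 2% hematocrit). Luciferase-reporter P. falciparum; decreased luminescence indicates inhibited growth, aimed at apicoplast-acting delayed death.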
A general note: In qHTS, concentration-response curves come from the screen itself.
For the compound `O=C(CCS(=O)(=O)Cc1ccccc1)Nc1ccc2c(c1)OCCO2`, the Potency was 2940 nM (active). With `C=CCSc1ccc(S(=O)(=O)N2CCN(C)CC2)cn1`, the Potency entry was “inactive”. Consider `Cc1cccc(-c2noc(CCC(=O)NC3CCCC3)n2)c1`, for which the Potency result was “inactive”.

On to `Cc1ccc2[nH]c(=O)c(CN(CCCN(C)C)C(=O)Nc3cccc(Cl)c3)cc2c1`, for which the Potency was 2940 nM (active). Consider `O=C(COC(=O)c1ccc(F)cc1)NCCCc1ccccc1`, for which the Potency result is “inactive”. Next, `Cc1ccc2[nH]c(=O)c(CN(CC3COCCO3)C(=O)Nc3ccccc3C)cc2c1` (stereo not given): 465 nM (active); `O=C(O)c1ccc(-n2nc(-c3ccccc3)c3ccccc3c2=O)cc1`: “inactive”; `Cc1nc(-c2nnc(SCC(=O)Nc3cc(C(F)(F)F)cc(C(F)(F)F)c3)n2C)cs1`: “inactive”. With `COc1ccc(C(C)C)cc1S(=O)(=O)Nc1ncn[nH]1`, the Potency entry was “inactive”. Next, `Cc1ccccc1N1CCN(CCCN2C(=O)C3CCCCN3C2=O)CC1` (stereo not given): “inactive”. Next, `Cc1ccc(Cl)c(OCC(=O)N(C)CC(=O)Nc2ccc(N3CCOCC3)cc2)c1`: “inactive”; `CCC1CCCCN1C(=S)Nc1ccc(SC(F)F)cc1` (stereo not given): “inactive”; `COc1ccccc1OCCNC(=O)CCNC(=O)c1ccccc1Cl`: “inactive”. On to `CCC(C)n1[nH]c(=O)c2c(C)cc(C)nc21` (stereo not given), for which the Potency entry was “inactive”. Next, `O=Cc1cn(-c2ccccc2)nc1-c1ccccn1`: “inactive”; `COc1ccc(OC)c(S(=O)(=O)N2CCCC(C(=O)NCCc3ccccc3)C2)c1` (stereo not given): “inactive”.

Take `O=C(CSc1nc2[nH]ncc2c(=O)[nH]1)Nc1ccc(F)cc1`: the Potency result was “inactive”. In the case of `CCC(C(=O)NCCC(C)C)N(Cc1ccccc1Cl)C(=O)c1snc(C(N)=O)c1N` (stereo not given), the Potency entry is “inactive”.

For the compound `CC(C)CNS(=O)(=O)c1ccc(C(=O)Nc2ccc3c(c2)OCO3)cc1`, the Potency entry was “inactive”. Regarding `O=C(Nc1n[nH]c(C(F)(F)F)n1)c1cccs1`, the Potency entry was “inactive”. Turning to `O=C1CC(c2cccc(F)c2)C2=C(CCCC2=O)N1` (stereo not given), the Potency was 9280 nM (active). In the case of `NC(=O)C(Cc1ccccc1)NC(=O)C12CC3CC(CC(C3)C1)C2` (stereo not given) it was “inactive”; in that of `CC(=O)Oc1ccc2c(=O)oc(-c3ccc([N+](=O)[O-])cc3)nc2c1`, 2330 nM (active). `COc1ccc(N2C(=O)C3CCCN3C2c2cc(OC)c(OC)cc2OC)cc1` (stereo not given): the Potency entry was “inactive”. For the compound `CCCn1cc(SCC(N)=O)c2ccccc21`, the Potency result is “inactive”.

As for `CCC(=O)N1c2ccc(S(=O)(=O)CCC(=O)N3CCN(c4ccccc4)CC3)cc2CC1C` (stereo not given), the Potency result was “inactive”. In the case of `CCN(CC(=O)NCc1cccs1)S(=O)(=O)c1ccc(NC(C)=O)cc1` it was “inactive”. As to `Cc1cc(=O)oc2cc(OCCC[n+]3ccccc3)ccc12`, the Potency was 4650 nM (active). In the case of `Cc1cc(C(=O)CSc2nc(N)cc(=O)[nH]2)c(C)n1Cc1ccco1` it was “inactive”; in that of `O=C(CSc1n[nH]c(-c2cccs2)n1)N1CCCCC1`, “inactive”.
